Inconclusive results are not listed. The source made the active and inactive calls. The call rests on the fitted dose curve; in most records, active means well fitted cell-killing curve with a large enough effect (not every such curve was filed as active); inconclusive means small, poorly fitted or top-dose-only effect, or another doubt; inactive means no such curve, though single readings can be large or run the other way.
Assay: qHTS Assay for Agonists of the Relaxin Receptor RXFP1: Cytotoxicity SAR
Details: HEK293-RXFP1 viability, ATPLite luminescence, 72 h; series mostly up to 78.1 µM
From the text: The relaxin hormone is involved in the variety of biological functions in normal tissues and diseases. The role of relaxin is well-established in female reproduction and parturition, mammary gland and endometrial development, maintenance of myometrial quiescence during pregnancy. Relaxin signaling through its G protein-coupled receptor (GPCR) RXFP1 results in ECM remodeling through regulation of collagen deposition, cell invasiveness, proliferation and overall tissue homeostasis. […] Recombinant human relaxin (rhRlx) is currently being tested in clinical trials as a protective agent in congestive heart failure, in treating severe preeclampsia, and as an anti-fibrotic agent in systemic sclerosis. In the primary screen, upon relaxin binding RXFP1 activation leads to the activation of adenylate cyclase (AC) via Gs. cAMP will activate PKA, which phosphorylates many signaling proteins. Thus, detection of cAMP increase is an easy and reliable indication of relaxin receptor activation. To screen for agonists of the relaxin receptor, a HEK293T cell line stably transfected with RXFP1 was used. RXFP1 activation was assayed by changes in cAMP levels as detected with a time-resolved fluorescence energy transfer (TR-FRET) cAMP detection kit. We conducted this followup assay to measure the effect of the lead candidates on cell health by measuring ATP levels (ATPLite). NIH Chemical Genomics Center [NCGC] NIH Molecular Libraries Probe Production Centers Network [MLPCN] MLPCN Grant: R03 MH085705-01A1 Assay Submitter (PI): Alexander Agoulnik
In this assay, the luciferase enzyme catalyzes the conversion of the added substrate D-luciferin to oxyluciferin and light with ATP. Thus, the emitted light is proportional to the ATP concentration. To evaluate the cytotoxic properties of the compounds, HEK293-RXFP1 cells were incubated with compounds for 72 h in growth media (DMEM 10% FBS, 1x Pen/Strep, 0.5 mg/mL G418) in 384-well format. After compound incubation, the levels of ATP in each well were measured with the addition of the ATPLite assay reagent.

Row | Structure (SMILES) | Potency
1 | O=C(Cc1ccccc1)Nc1ccccc1C(=O)Nc1cccc(C(F)(F)F)c1 | 47.1 µM (active)
2 | CCOc1ccccc1C(=O)Nc1ccccc1CNc1cccc(S(=O)(=O)C(F)(F)F)c1 | inactive
3 | COc1ccccc1C(=O)Nc1cccc(C(=O)Nc2cccc(C(F)(F)F)c2)c1 | 18.8 µM (active)
4 | O=C(Nc1cccc(Cl)c1)c1ccccc1NC(=O)C1CCCCC1 | 29.7 µM (active)
5 | COc1ccccc1C(=O)N(C)c1ccccc1C(=O)N(C)c1cccc(C(F)(F)F)c1 | 59.3 µM (active)
6 | O=C(Nc1cccc([N+](=O)[O-])c1)c1ccccc1NC(=O)C1CCCCC1 | inactive
7 | CCOc1ccccc1C(=O)Nc1ccncc1C(=O)Nc1cccc(S(=O)(=O)C(F)(F)F)c1 | 2.36 µM (active)
8 | CCOc1ccccc1S(=O)(=O)Nc1ccccc1C(=O)Nc1cccc(S(=O)(=O)C(F)(F)F)c1 | 5.93 µM (active)
9 | O=C(Nc1ccccc1C(=O)Nc1cccc(C(F)(F)F)c1)c1cccnc1 | inactive
10 | COc1ccccc1C(=O)Nc1ccccc1C(=O)Nc1cccc(C(F)(F)F)c1 | inactive
11 | CN(C)CCOc1ccccc1C(=O)Nc1ccccc1C(=O)Nc1cccc(C(F)(F)F)c1 | inactive
12 | CSc1cccc(NC(=O)c2ccccc2NC(=O)C2CCCCC2)c1 | inactive
13 | Cc1cccc(NC(=O)c2ccccc2NC(=O)C2CCCCC2)c1 | 23.6 µM (active)
14 | COc1ccc(C(=O)Nc2ccccc2C(=O)Nc2cccc(C(F)(F)F)c2)cc1 | inactive
15 | O=C(Nc1cccc(-c2ccccc2)c1)c1ccccc1NC(=O)C1CCCCC1 | 14.9 µM (active)
16 | COc1ccccc1CNc1ccccc1C(=O)Nc1cccc(C(F)(F)F)c1 | 23.6 µM (active)
17 | COCCNc1ccccc1C(=O)Nc1cccc(C(F)(F)F)c1 | 29.7 µM (active)
18 | CCOc1ccccc1C(=O)Nc1cnccc1C(=O)Nc1cccc(S(=O)(=O)C(F)(F)F)c1 | 23.6 µM (active)
19 | CC(C)Oc1ccccc1C(=O)Nc1ccccc1C(=O)Nc1cccc(C(F)(F)F)c1 | inactive
20 | O=C(Nc1cccc(Br)c1)c1ccccc1NC(=O)C1CCCCC1 | inactive

Row | Structure (SMILES) | Potency
21 | Cc1ccccc1C(=O)Nc1ccccc1C(=O)Nc1cccc(C(F)(F)F)c1 | inactive
22 | CCOc1ccccc1C(=O)Nc1ccccc1C(=O)Nc1cccc(C(F)(F)F)c1 | inactive
23 | O=C(Nc1cccc(-c2ccccc2C(F)(F)F)c1)c1ccccc1NC(=O)C1CCCCC1 | inactive
24 | COc1ccccc1-c1ccccc1C(=O)Nc1cccc(C(F)(F)F)c1 | 23.6 µM (active)
25 | O=C(Nc1ccccc1C(=O)Nc1cccc(C(F)(F)F)c1)c1ccccc1Cl | 11.8 µM (active)
26 | COCCOc1ccccc1C(=O)Nc1ccccc1C(=O)Nc1cccc(C(F)(F)F)c1 | inactive
27 | CCOc1ccccc1C(=O)Nc1ncccc1C(=O)Nc1cccc(S(=O)(=O)C(F)(F)F)c1 | 18.8 µM (active)
28 | CCOc1ccccc1C(=O)NCCC(=O)Nc1cccc(S(=O)(=O)C(F)(F)F)c1 | inactive
29 | CCC(CC)C(=O)Nc1ccccc1C(=O)Nc1cccc(C(F)(F)F)c1 | 9.4 µM (active)
30 | O=C(Nc1cccc(C(F)(F)F)c1)c1ccccc1NC(=O)C1CC1 | inactive
31 | O=C(Nc1cccc(C(F)(F)F)c1)c1ccccc1NC(=O)C1CCCC1 | inactive
32 | O=C(Nc1cccc(-c2cccc(C(F)(F)F)c2)c1)c1ccccc1NC(=O)C1CCCCC1 | 23.6 µM (active)
33 | COc1ccccc1Nc1ccccc1C(=O)Nc1cccc(C(F)(F)F)c1 | 23.6 µM (active)
34 | O=C(Nc1cccc(C(F)(F)F)c1)c1ccccc1NC(=O)C1CCCCC1 | 18.8 µM (active)
35 | COc1ccccc1C(=O)Nc1ccccc1C(=O)N(C)c1cccc(C(F)(F)F)c1 | 29.7 µM (active)
36 | O=C(Nc1cccc(S(=O)(=O)C(F)(F)F)c1)c1ccccc1NC(=O)C1CCCCC1 | 14.9 µM (active)
37 | O=C(NCc1cccc(C(F)(F)F)c1)c1ccccc1NC(=O)C1CCCCC1 | 11.8 µM (active)
38 | O=C(Nc1ccc(C(F)(F)F)cc1)c1ccccc1NC(=O)C1CCCCC1 | 11.8 µM (active)
39 | CCOc1ccccc1C(=O)Nc1sccc1C(=O)Nc1cccc(S(=O)(=O)C(F)(F)F)c1 | 7.47 µM (active)
40 | O=C(Nc1cccc(SC(F)(F)F)c1)c1ccccc1NC(=O)C1CCCCC1 | inactive
